# Laboratory results: PubChem BioAssay (NCATS)
# Results filed as inconclusive are left out. A number with no mark means an inactive call. Calls come from the whole dose curve; as a rule, active = well fitted inhibition curve with a large enough effect; inconclusive = small, poorly fitted or top-dose-only effect; inactive = flat fitted curve, though single readings scatter.
# Biological target: Calcium and integrin-binding protein 1 (Homo sapiens) (UniProt Q99828)
# Assay: Primary qHTS for Identification of Calcium Integrin Binding Protein 1 (CIB1) Competitor (AID 1508620);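 note: GST tagged CIB1 binding a fluorescein labelled alphaIIb integrin peptide tracer; top concentration of the series differs between compounds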
# Settings: CIB1-GST / FITC-alphaIIb peptide fluorescence polarization; series mostly up to 57.7 µM; activity change, negative = inhibition: at the top concentration
# Summary of the method: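 CIB1-GST (1 uM final) and compound incubated 15 min at room temperature before adding FITC-alphaIIb peptide tracer (100 nM final). Competition for binding read by fluorescence polarization (ex 480, em 540) after another 15 min at room temperature.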
# % is set by controls: 0 for no effect and ±100 for the full control effect.
# Calcium and integrin-binding protein 1 (Homo sapiens), sequence (Q99828 whole entry, looked up): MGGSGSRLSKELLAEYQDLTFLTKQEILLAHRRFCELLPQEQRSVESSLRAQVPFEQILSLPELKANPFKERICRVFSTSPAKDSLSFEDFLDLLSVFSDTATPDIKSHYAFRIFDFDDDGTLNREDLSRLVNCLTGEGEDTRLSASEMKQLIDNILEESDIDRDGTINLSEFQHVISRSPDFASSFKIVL
row,SMILES,"activity change, negative = inhibition"
1,COCC1OC(OC(C)(C)C2CCC3(C)C=C(C4CCC5C4(C)CC(O)C4OC(C(C)(C)O)CCC45C)CCC3O2)C(NC(C)=O)C(O)C1O (centres undefined),3.58% [at 30.2 µM]
2,CC(C)(CC(=O)N1CCCC1)NCC(=O)N1C[C@@H](F)C[C@H]1C#N,-4.61% [at 114 µM]
3,C=C(C)[C@@H]1CC[C@]2(C(=O)O)CC[C@]3(C)C(CCC4[C@]5(C)C(CC[C@]43C)C(C)(C)[C@@H](O)[C@@H]5C(=O)O)C12 (some centres undefined),-1.97%
4,C/C1=C\CC(C)(C)/C=C/C/C(C(=O)O)=C/CC1,-8.16% [at 114 µM]
5,C[C@H]1CCN2C[C@]34C[C@@]5(C(=O)Nc6c5ccc5c6OC=CC(C)(C)O5)C(C)(C)C3C[C@]12C(=O)N4C (some centres undefined),-11.2%
6,COc1ccc(/C=C/C(=O)O[C@@H]2[C@@H](O)[C@@H](O)[C@H](O[C@H]3[C@@H]4C=CO[C@@H](O[C@@H]5O[C@H](CO)[C@@H](O)[C@H](O)[C@H]5O)[C@@H]4[C@@]4(CO)O[C@@H]34)O[C@H]2C)cc1,4.15% [at 30.2 µM]
7,CCC(C)/C=C(C)/C=C/C1=CC2=C(Cl)C(=O)C(C)(OC(C)=O)C(=O)C2=CN1CCCCC(N)C(=O)O (centres undefined),-15.8%
8,COc1cccc(C)c1C(=O)O[C@@H]1C[C@H](O[C@H]2[C@H](O)C[C@H](O[C@@H]3CCC[C@H]4[C@H]3C=C[C@@H]3CCCC/C=C/[C@H]5C=C(C(=O)O)[C@@H](C)C[C@@]56OC(=O)C(=C6O)OC(=O)[C@@]34C)O[C@@H]2C)O[C@H](C)[C@H]1O,-7.15% [at 30.2 µM]
9,CC(=O)O[C@H]1C[C@@H](O)C(C)(C)C2C[C@@H](OC(C)=O)[C@@]3(C)C4=CCC(C(CO)CC(O)C5OC5(C)C)[C@]4(C)CCC3[C@]21C (some centres undefined),-8.68% [at 30.2 µM]
